Experimental findings from PubChem BioAssay (NCATS) are described below.

Experiment [1] has as its target Lysosomal acid glucosylceramidase (Homo sapiens) (UniProt P04062). Put plainly: Glucocerebrosidase-p2 (AID 348; in the data active = potency below about 10 µM; also: potency is read from the fitted curve at half-maximal effect). As to conditions: purified GBA, blue fluorogenic substrate, 40 min. In outline: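 Normal human glucocerebrosidase (0.2 nM) with blue fluorogenic substrate (80 uM final) in citrate/phosphate pH 5.9 with 10mM sodium taurocholate, 0.01% tween-20; 40 min RT, NaOH/glycine stop; fluorescence Ex 365/Em 440; AC50 from a titration from 0.6 nM upwards.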

Experiment [2] in a line: AP1 Signaling Pathway (AID 357; active = well fitted curve in either direction with a large enough effect, not every such curve was filed as active;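 also: ME-180 reporter cells stimulated with EGF at its EC50 level; % is scaled to controls: 0 for no effect and ±100 for the full control effect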). As to conditions: ME-180 AP-1-bla reporter, EGF-induced, beta-lactamase ratio, 5 h; at 7.69 µM (top of the series) unless noted. In outline:
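First, ME-180 AP-1-bla cells were cultured overnight at 37 °C in low-serum Opti-MEM. Next, titrated compounds with EC50 EGF were incubated 5 hours. Finally, CCF4 was added for 2.5 hours and the 460/530 nm ratio recorded.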

The target of experiment [3] is Cytochrome P450 1A2 (Homo sapiens) (UniProt P05177). Put plainly: p450-cyp1a2 (AID 410; calls by dose curve; also: potency is read from the fitted curve at half-maximal effect). Particulars: recombinant CYP1A2, luciferin-ME demethylation, luminescence; series mostly up to 57 µM. In outline: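 20nM CYP1A2, 100uM Luciferin-ME (=Km), 100mM KPO4; cpd 10 min RT; +NADPH regen, 60 min RT; stop/detect 20 min; luminescence. Normalized to furafylline 57 uM = full inhibition.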

A short description of experiment [4]: NFAT Signaling Pathway (AID 444; active = well fitted curve in either direction with a large enough effect, not every such curve was filed as active;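 also: carbachol stimulus at about its EC50 of 1 µM final; % is scaled to controls: 0 for no effect and ±100 for the full control effect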). As to conditions: Jurkat NFAT-bla M1, carbachol, beta-lactamase ratio, 5 h; at 7.69 µM (top of the series) unless noted. In outline:
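Read-out: CCF4 FRET ratio (460 nm/530 nm) after 1 h RT dye loading, used for %activity and AC50 from titration series. Cells: Jurkat NFAT-β-lactamase/M1 line, treated with compound plus 1 uM carbachol for 5 h, 37 °C.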

Experiment [5] is described as follows: Stat Signaling Pathway (AID 446; active = well fitted curve in either direction with a large enough effect, not every such curve was filed as active;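 also: ME-180 cervical cancer cells given 40 pM IL-6 alongside compound; SIE-controlled beta-lactamase reporter measured as 460/530 nm FRET emission ratio; % is scaled to controls: 0 for no effect and ±100 for the full control effect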). As to conditions: ME-180 (cervical carcinoma) SIE beta-lactamase reporter, IL-6 stimulated, 5 h; at 7.69 µM (top of the series) unless noted. In outline:
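Normalization used AC90 stimulation (300 pM IL-6) and AC90 inhibition (125 nM pan-JAK inhibitor at 40 pM IL-6). The underlying signal is SIE-driven beta-lactamase in ME-180 cells after 5 h IL-6 exposure with compound.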

Experiment [6] has as its target Glucocorticoid receptor (Homo sapiens) (UniProt P04150). The experiment in a line: GR-GFP Redistribution (AID 450;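 active = compounds whose dose series gives a full or clear partial fitted curve of increased nuclear translocation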; also: potency is read from the fitted curve at half-maximal effect). Particulars: U2OS GR-GFP nuclear translocation, laser cytometry, 2 h.
Experiment [7] has the same target. Put plainly: GR-EFC Redistribution (AID 451; calls by dose curve; also: potency is read from the fitted curve at half-maximal effect). Particulars: CHO-K1 GR-EFC translocation, beta-gal luminescence, 2 h. In outline:
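Translocation of GR-ED fusion to nuclear EA restores b-gal, read by luminescence after 1 h room-temperature detection. Engineered CHO-K1 biosensor cells, 1,000/well, exposed 2 h at 37 C to titrations up to 46 uM final.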

The target of experiment [8] is Mitogen-activated protein kinase 10 (Mus musculus) (UniProt Q61831). The experiment in a line: JNK3 AlphaScreen Assay (AID 530; active = well fitted curve in either direction with a large enough effect, not every such curve was filed as active;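 also: kinase came from lysate of stimulated human HepG2 cells; signal reports phosphorylation of biotinylated GST-cJun 1-79 at Ser73 with 10 µM ATP; % is scaled to controls: 0 for no effect and ±100 for the full control effect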). Particulars: JNK3 lysate, c-Jun phosphorylation; series mostly up to 57.1 µM. In outline: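 Kinase buffer: 20 mM Tris-HCl pH 7.6, 10 mM MgCl2, 1 mM DTT, 0.1 mM Na3VO4, 0.01% Tween-20; ATP 10 uM. Substrate biotin-GST-cJun(1-79), enzyme from activated HepG2 lysates. Detection by Ser73 phospho-antibody AlphaScreen.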

The target of experiment [9] is Cytochrome P450 3A4 (Homo sapiens) (UniProt P08684). Put plainly: qHTS Assay for Activators of Cytochrome P450 3A4 (AID 885). Also: nearly all actives have a fitted effect of over 65% in size. As to conditions: recombinant CYP3A4, Luciferin-PPXE luminescence, 60 min; series mostly up to 57.1 µM. In outline: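 Human CYP3A4 dealkylates Luciferin-PPXE to luciferin, which luciferase detection converts to light. Substrate was at its KM (25uM), buffer 200mM KPO4, reaction 60 min at RT.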
(In general: qHTS replaces the single test concentration by a dilution series.)

In experiment [10] the target is Cytochrome P450 2D6 (Homo sapiens) (UniProt P10635). Put plainly: qHTS Assay for Inhibitors and Substrates of Cytochrome P450 2D6 (AID 891). Also: potency is read from the fitted curve at half-maximal effect; nearly all actives have a fitted effect of over 60% in size. As to conditions: recombinant CYP2D6, luciferin-ME EGE luminescence; series mostly up to 57.1 µM. In outline:
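Luminescent read-out of luciferin formed by 5 nM human CYP2D6 demethylating 30 uM Luciferin-ME EGE (Km level) over 60 min at room temperature after NADPH regeneration addition. Data normalized to full inhibition by 1.43 uM quinidine.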

Experiment [11] deals with Cytochrome P450 2C19 (Homo sapiens) (UniProt P33261). Put plainly: qHTS Assay for Inhibitors and Substrates of Cytochrome P450 2C19 (AID 899). Also: potency is read from the fitted curve at half-maximal effect; nearly all actives have a fitted effect of over 60% in size. As to conditions: recombinant CYP2C19, luciferin-H EGE luminescence; series mostly up to 57.1 µM. In outline:
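5nM enzyme + 10uM Luciferin-H EGE (=KM), 50mM KPO4; cpd pin-transferred, 10 min 37C; NADPH regen, 60 min 37C; stopped w/ luciferin detection reagent, 20 min; luminescence. Normalized to 57uM ketoconazole (AC100).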

Experiment [12] has as its target Dual specificity protein kinase CLK4 (Homo sapiens) (UniProt Q9HAZ1). Put plainly: qHTS Assay for Inhibitors of CDC-like Kinase 4 (Kinase-Glo Assay) (AID 1770). Also: potency is read from the fitted curve at half-maximal effect; nearly all actives have a fitted effect of over 65% in size. Particulars: recombinant Clk4, Kinase-Glo ATP depletion luminescence; series mostly up to 66.7 µM. In outline: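 Clk4 25 nM, RS peptide 100 uM, ATP 1 uM, pH 7.5 Tris, 10 mM MgCl2, 2.5 mM DTT; 4.5 h RT; ATP depletion read by Kinase-Glo luminescence.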

Experiment [13] shares this target. Put plainly: qHTS Assay for Inhibitors of CDC-like Kinase 4 (ADP-Glo Assay) (AID 1771). Also: potency is read from the fitted curve at half-maximal effect; nearly all actives have a fitted effect of over 70% in size. As to conditions: recombinant CLK4, ADP-Glo luminescence; series mostly up to 80 µM. In outline:
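25 nM Clk4, 100 uM RS peptide, 1 uM ATP (final); 2 mM MgCl2, 0.5 mM EGTA, 2.5 mM DTT, 0.01% Triton X-100; 1 hr RT. ADP-Glo readout: ATP depletion 45 min, conversion/luciferase 30 min, luminescence.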

The target is the same in experiment [14]. Put plainly: qHTS Assay for Inhibitors of CDC-like Kinase 4 (ADP-FP Assay) (AID 1795). Also: potency is read from the fitted curve at half-maximal effect; nearly all actives have a fitted effect of over 60% in size. As to conditions: Transcreener ADP fluorescence polarization; series mostly up to 50 µM. In outline:
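Kinase activity was followed as ADP output, converted from fluorescence polarization with a calibration curve. Reactions ran one hour at low ATP (1 uM) with RS peptide substrate.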

Experiment [15] concerns the target Ubiquitin carboxyl-terminal hydrolase 1 (Homo sapiens) (UniProt O94782). Put plainly: Inhibitors of USP1/UAF1: Pilot qHTS (AID 504865).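 Also: rhodamine fluorescence freed from ubiquitin-rhodamine substrate followed over time; top concentration of the series differs between compounds; % is scaled to controls: 0 for no effect and ±100 for the full control effect; nearly all actives have a fitted effect of over 35% in size.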 Particulars: purified USP1/UAF1, Ub-rhodamine cleavage fluorescence; series mostly up to 54.9 µM. In outline:
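Enzyme-free wells gave the negative control, while test wells held 1nM USP1/UAF1 preincubated with compound for 15 min at room temperature. Ub-Rho at 150nM final started the reaction, and fluorescence at 480/540 nm was recorded kinetically.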

Experiment [16] has as its target Calcium and integrin-binding protein 1 (Homo sapiens) (UniProt Q99828). Put plainly: Primary qHTS for Identification of Calcium Integrin Binding Protein 1 (CIB1) Competitor (AID 1508620). Particulars: CIB1-GST / FITC-alphaIIb peptide fluorescence polarization; series mostly up to 114 µM. In outline: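 CIB1-GST (1 uM final) and compound incubated 15 min at room temperature before adding FITC-alphaIIb peptide tracer (100 nM final). Competition for binding read by fluorescence polarization (ex 480, em 540) after another 15 min at room temperature.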

Experiment [17] is described as follows: Primary qHTS for small molecule stabilizers of the endoplasmic reticulum resident proteome: Secreted ER Calcium Modulated Protein (SERCaMP) assay (AID 1508630). Also: % is scaled to controls: 0 for no effect and ±100 for the full control effect. Particulars: SH-SY5Y GLuc-SERCaMP (Gaussia luciferase released on ER calcium loss) secretion, thapsigargin, luminescence; series mostly up to 38.4 µM. In outline:
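The SH-SY5Y reporter protocol was run at 3 concentrations up to 38.3 uM (primary) or 11 concentrations (follow-up): 16 h compound, 100 nM thapsigargin for 4 h, then extracellular luciferase luminescence.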

In experiment [18] the target is Rap guanine nucleotide exchange factor 3 (Homo sapiens) (UniProt O95398). Put plainly: Confirmatory qHTS for agonist of cAMP-regulated guanine nucleotide exchange factor 3 (EPAC1) (AID 1645881).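 Also: EPAC1 catalysed release of BODIPY-GDP from Rap1B seen as fluorescence loss; nearly all actives have a fitted effect of over 75% in size.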 As to conditions: EPAC1 Rap1B BODIPY-GDP exchange fluorescence, 100% = cAMP control response; series mostly up to 154 µM.
Rap guanine nucleotide exchange factor 3 (Homo sapiens), sequence (O95398 whole entry, looked up): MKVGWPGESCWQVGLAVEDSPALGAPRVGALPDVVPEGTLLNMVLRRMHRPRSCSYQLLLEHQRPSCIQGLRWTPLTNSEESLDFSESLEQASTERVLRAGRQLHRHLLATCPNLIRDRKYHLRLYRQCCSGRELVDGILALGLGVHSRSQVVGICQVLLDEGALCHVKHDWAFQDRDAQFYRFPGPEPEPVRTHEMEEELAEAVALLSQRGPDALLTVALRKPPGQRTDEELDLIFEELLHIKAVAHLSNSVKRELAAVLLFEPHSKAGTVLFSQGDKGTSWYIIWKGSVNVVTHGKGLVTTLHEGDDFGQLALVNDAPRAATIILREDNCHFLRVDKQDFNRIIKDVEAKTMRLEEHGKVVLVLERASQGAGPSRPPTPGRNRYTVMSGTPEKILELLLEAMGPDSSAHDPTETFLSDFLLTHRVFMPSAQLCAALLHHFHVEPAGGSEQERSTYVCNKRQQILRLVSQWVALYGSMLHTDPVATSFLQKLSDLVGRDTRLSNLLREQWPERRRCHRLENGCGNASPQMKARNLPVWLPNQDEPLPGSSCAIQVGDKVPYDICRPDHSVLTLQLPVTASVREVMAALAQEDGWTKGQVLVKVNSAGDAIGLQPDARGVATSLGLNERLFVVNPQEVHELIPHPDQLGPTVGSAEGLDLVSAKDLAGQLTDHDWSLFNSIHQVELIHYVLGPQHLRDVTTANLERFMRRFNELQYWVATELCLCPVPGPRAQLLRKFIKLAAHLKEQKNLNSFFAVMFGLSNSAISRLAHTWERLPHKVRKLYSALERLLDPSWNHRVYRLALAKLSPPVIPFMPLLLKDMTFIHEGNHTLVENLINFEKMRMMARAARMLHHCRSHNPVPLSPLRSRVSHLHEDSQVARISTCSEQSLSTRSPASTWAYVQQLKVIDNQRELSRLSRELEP
The target of experiment [19] is Rap guanine nucleotide exchange factor 4 (Homo sapiens) (UniProt Q8WZA2). Put plainly: Confirmatory qHTS for agonist of cAMP-regulated guanine nucleotide exchange factor 4 (EPAC2) (AID 1645884).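 Also: nucleotide exchange releases bodipy-GDP from Rap1 and this lowers its fluorescence; % is scaled to controls: 0 for no effect and ±100 for the full control effect; nearly all actives have a fitted effect of over 65% in size.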 As to conditions: EPAC2 GEF activity, Rap1B-BODIPY-GDP fluorescence, percent relative to cAMP agonist control; series mostly up to 154 µM.
Rap guanine nucleotide exchange factor 4 (Homo sapiens), sequence (Q8WZA2 whole entry, looked up, the tested form may be a part): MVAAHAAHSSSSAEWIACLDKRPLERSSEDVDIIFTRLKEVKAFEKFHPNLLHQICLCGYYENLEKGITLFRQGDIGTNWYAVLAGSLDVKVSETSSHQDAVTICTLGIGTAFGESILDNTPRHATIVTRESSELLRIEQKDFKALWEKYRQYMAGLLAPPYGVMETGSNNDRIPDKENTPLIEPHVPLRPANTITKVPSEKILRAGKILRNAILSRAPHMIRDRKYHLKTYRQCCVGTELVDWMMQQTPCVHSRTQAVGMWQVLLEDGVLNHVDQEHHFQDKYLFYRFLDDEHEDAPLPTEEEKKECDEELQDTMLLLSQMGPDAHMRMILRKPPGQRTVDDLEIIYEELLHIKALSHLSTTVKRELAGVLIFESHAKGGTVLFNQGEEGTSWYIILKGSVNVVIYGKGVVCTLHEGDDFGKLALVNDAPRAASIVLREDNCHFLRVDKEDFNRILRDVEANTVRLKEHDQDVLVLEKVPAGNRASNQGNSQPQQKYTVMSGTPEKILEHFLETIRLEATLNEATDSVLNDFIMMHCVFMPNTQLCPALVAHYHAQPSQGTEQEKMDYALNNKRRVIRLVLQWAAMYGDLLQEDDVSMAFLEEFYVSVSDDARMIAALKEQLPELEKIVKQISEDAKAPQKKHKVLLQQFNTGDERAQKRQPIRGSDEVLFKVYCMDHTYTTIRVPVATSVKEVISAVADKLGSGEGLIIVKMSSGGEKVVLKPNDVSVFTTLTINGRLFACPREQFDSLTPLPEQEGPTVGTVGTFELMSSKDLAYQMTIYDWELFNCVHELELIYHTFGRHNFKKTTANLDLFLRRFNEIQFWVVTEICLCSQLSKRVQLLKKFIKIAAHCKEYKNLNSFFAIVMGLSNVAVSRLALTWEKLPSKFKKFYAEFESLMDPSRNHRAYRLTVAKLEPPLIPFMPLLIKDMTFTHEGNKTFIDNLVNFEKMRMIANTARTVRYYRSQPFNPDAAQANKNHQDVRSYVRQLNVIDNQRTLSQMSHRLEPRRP
In experiment [20] the target is N-terminal Xaa-Pro-Lys N-methyltransferase 1 (Homo sapiens) (UniProt Q9BV86). Put plainly: Confirmatory qHTS for Inhibitors of N-terminal methyltransferase 1 (NTMT1): MTaseGlo Assay (AID 1645874).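 Also: luminescence from SAH made as NTMT1 methylates SPKRIA peptide using SAM; 0% = DMSO control and -100% = no-enzyme control; nearly all actives have a fitted effect of over 65% in size.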 As to conditions: NTMT1 enzyme, MTase-Glo SAH luminescence; series mostly up to 100 µM. In outline: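 Inhibition was derived from luminescence after SAH-to-ATP conversion, scaled between no-enzyme and DMSO wells, then fitted by 4-parameter Hill. Conditions: 125 nM NTMT1, 100 uM SAM, 1 uM SPKRIA, 30 min RT.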
N-terminal Xaa-Pro-Lys N-methyltransferase 1 (Homo sapiens), sequence (Q9BV86 whole entry, looked up): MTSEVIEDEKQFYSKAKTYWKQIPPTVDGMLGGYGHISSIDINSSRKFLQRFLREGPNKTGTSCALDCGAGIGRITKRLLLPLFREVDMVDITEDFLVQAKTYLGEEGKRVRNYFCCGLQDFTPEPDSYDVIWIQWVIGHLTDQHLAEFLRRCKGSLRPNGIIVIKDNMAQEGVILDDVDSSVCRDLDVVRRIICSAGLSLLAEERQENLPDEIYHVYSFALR

Experiment [21] has as its target Rap guanine nucleotide exchange factor 3 (Homo sapiens) (UniProt O95398). Put plainly: Confirmatory qHTS for antagonist of cAMP-regulated guanine nucleotide exchange factor 3 (EPAC1) (AID 1645880).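 Also: plate controls were DMSO only for no effect and full effect of the ATA control for full effect; nearly all actives have a fitted effect of over 55% in size.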 Particulars: EPAC1 Rap1B-BODIPY-GDP exchange, fluorescence; series mostly up to 115 µM. In outline:
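Released BODIPY-GDP fluoresces less than Rap1-bound BODIPY-GDP; the signal is followed at 480/540 nm at 5-min intervals over 30 min, after 5 min at room temperature. Reactions contain 100 nM EPAC1, 250 nM RAP1B-BODIPY-GDP and 50 uM GDP; results are normalized to ATA and DMSO.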

For experiment [22], the target named is Rap guanine nucleotide exchange factor 4 (Homo sapiens) (UniProt Q8WZA2). The experiment in a line: Confirmatory qHTS for antagonist of cAMP-regulated guanine nucleotide exchange factor 4 (EPAC2) (AID 1645885). Also: nearly all actives have a fitted effect of over 25% in size. Also: potency is read from the fitted curve at half-maximal effect. As to conditions: EPAC2 Rap1B-BODIPY-GDP exchange fluorescence, biochemical; series mostly up to 114 µM.
Experiment [23] is described as follows: Primary qHTS for inhibitors of nuclear receptor binding SET domain protein 2 (NSD2) in an isogenic RCH-ACV NSD2 p.E1099K mutant (9B) (AID 1645876). Also: % is scaled to controls: 0 for no effect and ±100 for the full control effect; nearly all actives have a fitted effect of over 70% in size. As to conditions: RCH-ACV (leukaemia line) NSD2 E1099K (9B) viability, CellTiter-Glo, 72 h; series mostly up to 44.9 µM.
Experiment [24] has as its target Glutathione peroxidase 1 (Homo sapiens) (UniProt P07203). Put plainly: Primary qHTS Assay for Inhibitors of Recombinant Selenoprotein Glutathione Peroxidase 1 (GPX1) (AID 1845191). As to conditions: recombinant GPX1, GR-coupled NADPH fluorescence, 15 min; series mostly up to 48.8 µM. In outline: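 NADPH consumption tracked by fluorescence at 340/450 nm between t=0 and t=15 min, room temperature. Final mix: 10 nM GPX1, 100 nM glutathione reductase, 1 mM GSH, 0.5 mM NADPH, 0.5 mM cumene hydroperoxide, 0.01% BSA; 30 min compound–enzyme preincubation.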

The target in experiment [25] is Rap guanine nucleotide exchange factor 3 (Homo sapiens) (UniProt O95398). Put plainly: Counterscreen qHTS for antagonist of cAMP-regulated guanine nucleotide exchange factor 3 (EPAC1) (AID 1645888). Also: % of control where 0% means no effect. Particulars: Rap1B-BODIPY-GDP nucleotide exchange, fluorescence; series mostly up to 30.8 µM. In outline:
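Rap1B-BODIPY-GDP 250 nM + GDP 50 uM; cpds 7-pt, final 9.74 nM–152 uM (activator mode) or from 7.32 nM upwards (inhibitor mode); RT; FI 480/540 nm at 5 and 30 min, then ± cAMP, reread.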
(In general: The purpose of a counterscreen is to sort out artefacts and off-target activity.)

Records with an inconclusive call do not appear. Activity calls are given as the source filed them. Unless noted, calls follow the shape of the dose curve; as a rule, active = well fitted curve in the direction sought with a large enough effect; inconclusive = small, poorly fitted or top-dose-only effect, or another doubt; inactive = no such curve, though single readings can be large; an effect the other way counts as inactive or inconclusive.

Dual specificity protein kinase CLK4 (Homo sapiens), sequence (Q9HAZ1 whole entry, looked up): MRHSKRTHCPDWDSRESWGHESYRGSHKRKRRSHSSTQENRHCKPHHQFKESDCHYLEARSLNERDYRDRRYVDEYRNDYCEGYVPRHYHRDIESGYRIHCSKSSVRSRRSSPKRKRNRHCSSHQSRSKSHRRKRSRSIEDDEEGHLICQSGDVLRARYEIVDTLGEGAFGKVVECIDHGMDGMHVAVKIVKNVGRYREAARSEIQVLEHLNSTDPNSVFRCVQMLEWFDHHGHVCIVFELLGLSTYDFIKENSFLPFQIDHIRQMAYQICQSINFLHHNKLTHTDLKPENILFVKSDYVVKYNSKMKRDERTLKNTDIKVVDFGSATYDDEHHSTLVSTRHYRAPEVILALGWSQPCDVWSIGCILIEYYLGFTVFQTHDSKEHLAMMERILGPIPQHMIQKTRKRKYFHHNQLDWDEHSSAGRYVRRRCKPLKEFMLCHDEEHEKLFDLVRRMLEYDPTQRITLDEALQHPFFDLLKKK
Calcium and integrin-binding protein 1 (Homo sapiens), sequence (Q99828 whole entry, looked up): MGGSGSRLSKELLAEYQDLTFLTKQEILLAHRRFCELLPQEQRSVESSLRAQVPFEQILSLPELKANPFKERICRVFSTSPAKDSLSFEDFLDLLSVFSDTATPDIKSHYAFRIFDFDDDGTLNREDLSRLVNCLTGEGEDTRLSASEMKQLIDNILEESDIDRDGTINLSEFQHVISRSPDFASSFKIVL
Glucocorticoid receptor (Homo sapiens), sequence (P04150 whole entry, looked up): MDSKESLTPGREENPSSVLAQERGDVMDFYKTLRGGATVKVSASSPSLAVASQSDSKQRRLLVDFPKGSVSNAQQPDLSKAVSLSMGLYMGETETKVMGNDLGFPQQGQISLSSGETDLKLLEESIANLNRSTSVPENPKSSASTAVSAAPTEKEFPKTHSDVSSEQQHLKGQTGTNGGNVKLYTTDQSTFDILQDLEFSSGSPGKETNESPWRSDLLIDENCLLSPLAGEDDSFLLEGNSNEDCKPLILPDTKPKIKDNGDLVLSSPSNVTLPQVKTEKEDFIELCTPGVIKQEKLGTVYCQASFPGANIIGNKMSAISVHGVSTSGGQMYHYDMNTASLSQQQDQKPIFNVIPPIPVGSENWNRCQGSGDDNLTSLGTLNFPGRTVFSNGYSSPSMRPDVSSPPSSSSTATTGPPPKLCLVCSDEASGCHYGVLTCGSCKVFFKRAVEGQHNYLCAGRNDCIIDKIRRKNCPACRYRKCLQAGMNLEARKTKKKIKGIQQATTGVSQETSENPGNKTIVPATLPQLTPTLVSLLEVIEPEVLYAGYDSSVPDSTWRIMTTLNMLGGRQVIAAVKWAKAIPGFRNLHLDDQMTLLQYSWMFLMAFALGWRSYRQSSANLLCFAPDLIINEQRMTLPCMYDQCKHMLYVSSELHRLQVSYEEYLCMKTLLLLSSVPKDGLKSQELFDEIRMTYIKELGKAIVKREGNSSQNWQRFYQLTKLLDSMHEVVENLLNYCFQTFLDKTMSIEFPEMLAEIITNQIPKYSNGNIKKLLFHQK
Ubiquitin carboxyl-terminal hydrolase 1 (Homo sapiens), sequence (O94782 whole entry, looked up): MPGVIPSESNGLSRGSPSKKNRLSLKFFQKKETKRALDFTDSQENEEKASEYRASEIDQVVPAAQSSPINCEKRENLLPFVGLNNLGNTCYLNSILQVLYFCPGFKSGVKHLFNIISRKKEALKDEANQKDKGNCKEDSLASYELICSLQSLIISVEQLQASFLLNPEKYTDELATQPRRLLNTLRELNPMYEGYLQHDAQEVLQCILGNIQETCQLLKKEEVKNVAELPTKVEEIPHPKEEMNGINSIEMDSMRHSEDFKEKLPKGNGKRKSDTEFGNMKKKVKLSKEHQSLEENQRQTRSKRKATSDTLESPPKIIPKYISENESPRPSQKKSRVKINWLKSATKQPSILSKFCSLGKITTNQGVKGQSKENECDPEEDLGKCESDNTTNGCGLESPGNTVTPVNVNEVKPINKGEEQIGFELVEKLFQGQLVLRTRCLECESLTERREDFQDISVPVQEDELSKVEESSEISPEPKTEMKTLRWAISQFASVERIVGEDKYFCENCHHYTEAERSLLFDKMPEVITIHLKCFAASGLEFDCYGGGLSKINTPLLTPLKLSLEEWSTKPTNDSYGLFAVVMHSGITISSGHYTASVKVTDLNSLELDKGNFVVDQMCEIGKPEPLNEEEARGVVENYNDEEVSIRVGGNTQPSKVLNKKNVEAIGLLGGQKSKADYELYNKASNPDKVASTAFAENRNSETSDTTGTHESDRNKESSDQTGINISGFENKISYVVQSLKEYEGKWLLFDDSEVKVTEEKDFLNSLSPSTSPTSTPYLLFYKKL
Cytochrome P450 2C19 (Homo sapiens), sequence (P33261 whole entry, looked up): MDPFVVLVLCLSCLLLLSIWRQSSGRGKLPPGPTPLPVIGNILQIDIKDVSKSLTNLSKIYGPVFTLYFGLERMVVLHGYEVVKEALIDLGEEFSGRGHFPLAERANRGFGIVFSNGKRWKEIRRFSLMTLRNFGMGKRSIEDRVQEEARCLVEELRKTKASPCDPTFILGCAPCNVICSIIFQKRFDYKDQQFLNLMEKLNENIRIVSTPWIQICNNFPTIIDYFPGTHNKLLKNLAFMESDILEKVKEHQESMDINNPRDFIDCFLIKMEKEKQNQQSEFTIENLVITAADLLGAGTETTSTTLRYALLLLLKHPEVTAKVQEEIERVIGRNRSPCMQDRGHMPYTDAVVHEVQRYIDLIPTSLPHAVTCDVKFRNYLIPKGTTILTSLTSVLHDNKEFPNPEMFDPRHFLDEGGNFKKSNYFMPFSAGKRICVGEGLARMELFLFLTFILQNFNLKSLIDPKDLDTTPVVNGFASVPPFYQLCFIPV

Take `CN(Cc1ccco1)c1ncnc2ccc(-c3ccccc3Cl)cc12`: the Potency is > 11.4 µM (inactive) in experiment [1]; 2 µM (active) in [3]; > 46 µM (inactive) in experiment [6]; > 46 µM (inactive) in [7]; 7.94 µM (active) in [10]; 3.16 µM (active) in [11]. Moreover, the values for the Potency in [12], in experiment [13] and in experiment [14] were 14.1 µM (active), 14.1 µM (active) and 4.47 µM (active), respectively. Besides, the activity change, negative = inhibition was -12% (inactive) in experiment [2] and -13.6% (inactive) in experiment [4]. Further, the activity, negative = inhibition in experiment [5] is 11.7% (inactive). The compound was classed as inactive in [8], in [18] and in experiment [19]. Also, the Potency result in [9], in experiment [15], in [16] and in experiment [17] was “inactive” in each case.

For the compound `COc1ccc(-c2nnc3n2N=C(c2c(OC)cccc2OC)CS3)cc1OC`, the Potency entry in experiment [16] and in [20] was “inactive” in each case.

Take `O=S(=O)(Nc1ccc(O)c2ncccc12)c1ccccc1F`: the Potency result in experiment [16] and in experiment [20] was “inactive” throughout.

For `CC(=O)NC(c1cccs1)c1cc(Cl)c2ccccc2c1O` (configuration not stated), the Potency entry in [16] and in experiment [21] was “inactive” throughout. The call in experiment [18] and in experiment [19] was inactive. Moreover, the Potency in experiment [22] is 12 µM (active).

For `O=C1CCc2cc(S(=O)(=O)Nc3cccc(Cl)c3)ccc2N1`, the Potency result in experiment [16], in [23] and in [24] was “inactive” throughout.

In the case of `O=C1Cc2cc(S(=O)(=O)N3CCNCC3)ccc2N1`, the Potency entry in experiment [16] and in experiment [21] was “inactive” throughout. The outcome in [18] and in experiment [25] was inactive. Also, in experiment [19], the activation is 3.97% [at 17.1 µM] (inactive). In addition, the activity change, negative = inhibition in [22] was 9.22% [at 12.7 µM] (inactive).
